# PubChem BioAssay (EPA / NIEHS)
# Activity calls are given as the source filed them. Rule for the calls: active = hit-call score of the fitted dose curve at least 0.9, where 1 is the maximum; inactive = score below 0.9.
# Read-out: Alpha-fetoprotein (AFP) gene, AFP (gene 174)
# Assay: LTEA_HepaRG_AFP: Life Technologies and Expression Analysis (LTEA) Assay for Alpha-fetoprotein (AFP) gene using HepaRG (AID 2283472);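 for AC50: AFP transcript by TaqMan qRT-PCR normalized to ACTB GAPDH and POLR2A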
# Conditions: mRNA level, 48 h; actives raise or lower the signal
# Protocol: It is a marker of Undifferentiated hepatocyte.Data from the assay component LTEA_HepaRG_AFP was analyzed into 1 endpoint. This assay endpoint, LTEA_HepaRG_AFP, was analyzed with bidirectional fitting relative to DMSO as the negative control and baseline of activity. Using a type of inducible reporter, measures of mRNA induction for gain or loss-of-signal activity can be used to understand regulation of transcription factor activity. To generalize the intended target to other relatable targets, this assay endpoint is annotated to the background measurement intended target family, where the subfamily is assay control.
# A total of 1060 chemcials from the ToxCast library were tested in eight-point concentration-response experiments. Cell culture and cytotoxicity assays were conducted at Thermo Fisher Scientific's Custom Services facility (Madison, WI). A single lot of human HepaRG cells (Thermo Fisher Scientific, Frederick, MD) was used for the cell culture experiments. 96-well format collagen type I coated plates of human HepaRG cells were prepared using established methods. Briefly, cryopreserved HepaRG cells were thawed, plated at a density of approximately 100,000 cells/well in HepaRG Thaw, Plate, and General Purpose media (HPRG770, Thermo Fisher Scientific), and incubated for 48 hours. 0.5% DMSO was selected as vehicle control to balance the requisite need of DMSO in HepaRG cultures to maintain differentiation (for example, baseline metabolism, proportions of hepatocytes vs. cholangiocytes), while enabling further hepatic receptor pathway activation (for example, PXR and CAR) in response to chemical exposure. 48 hours after plating, the culture medium was replaced with HepaRG Serum-Free Incudtion Media. Cells were exposed to each test chemical in duplicate and maintained in CO2 incubators for another 48 hours. Chemical plates were thawed to room temperature and 200x concentrations of treatment groups were prepared. 8-point conentration-reponse curves were made with the highest exposure at 100 uM, followed by half-log dilutions, all in 0.5% DMSO. Each test plate contained variouse controls, induction positive controls (1mM phenobarbital), cytotoxicity positive controls ([…] aflatoxin B1), vehicle controls (0.5% DMSO), and total lysis controls (0.5% DMSO). Cell morphology images were taken using an Essen IncuCyte FLR automated microscope, with six 96-well plates imaged in about 24 minutes. Images were captured and exported and JPEG files. Spent culture media was transfered to black-well plates for the LDH assay, and remaining media was sorted at -80 C for later use. Cells were treated with RLT buffer and frozen until shipped for gene expression analysis. Total RNA was isolated from the cell suspension in 75 uL of Buffer RLT (Qiagen, Germantown, MD 20874) by Quintiles/Expression Analysis (Durham, NC) using a custom isolation procedure. Total RNA from each plate well was transferred to a preamplification plate. Fluidigm's 96.96 Dynamic ArrayTM (Fluidigm, Amsterdam, the Netherlands) technology was used for gene expression analyses by quantitative reverse transcription polymerase chain reaction (qRT-PCR, performed by Quintiles/Expression Analysis, Durham, NC)89. Standard TaqManTM Assays (Applied Biosystems/ThermoFisher Scientific, Foster City, CA) were used to assess the expression of 93 genes selected based on their selectivity and sensitivity to important hepatic receptors known to be modulated by environmental chemicals; importance in human hepatocyte functionality; and hepatotoxicity. Three "housekeeping" endogenous control genes were also included and used for normalization: actin beta (ACTB), Glyceraldehyde 3 phosphate dehydrogenase (GAPDH) and RNA Polymerase II Subunit A (POLR2A). qRT-PCR was conducted according to the manufacturer's protocol.
Compound,outcome,AC50
c1cc2c3c(cccc3c1)CC2,inactive,
CC(C)(C)c1ccc(O)cc1,inactive,
Cc1ccc(N)cc1N,inactive,
CSC(C)(C)C=NO,inactive,
CCOP(=S)(OCC)SCSCC,inactive,
CCOP(=S)(Oc1ccc([N+](=O)[O-])cc1)c1ccccc1 (stereo not given),,29.4 µM (active)
CCNc1nc(Cl)nc(NC(C)(C)C)n1,inactive,
CCC1(c2ccccc2)C(=O)N=C(O)NC1=O (stereo not given),inactive,
CCCCN(CCCC)SN(C)C(=O)Oc1cccc2c1OC(C)(C)C2,inactive,
Nc1ccc2ccccc2c1,inactive,
O=P1(N(CCCl)CCCl)NCCCO1 (stereo not given),inactive,
[N-]=[N+]=[N-],,77.9 µM (active)
CC(Cl)(Cl)C(=O)O,inactive,
CCOC(=O)c1ccccc1C(=O)OCC,inactive,
O=C(O)C(Cl)Cl,inactive,
CCCCCCCc1ccc(O)cc1,inactive,
CC(Cc1ccc(OCC(=O)O)cc1)NCC(O)c1csc(C(F)(F)F)n1 (stereo not given),inactive,
Nc1ccc(Cl)cc1,inactive,
ClC1=C(Cl)C2(Cl)C3C(Cl)C(Cl)CC3C1(Cl)C2(Cl)Cl (stereo not given),,15.2 µM (active)
O=C(O)C1C(C(=O)O)C2(Cl)C(Cl)=C(Cl)C1(Cl)C2(Cl)Cl (stereo not given),inactive,

Compound,outcome,AC50
c1ccc2c(c1)Nc1ccccc1S2,inactive,
Cc1ccc(O)cc1C,inactive,
CCOS(=O)(=O)OCC,inactive,
CN(C)C(=O)Cl,inactive,
OCC1CO1 (stereo not given),inactive,
Cc1ccc([N+](=O)[O-])cc1C,inactive,
CCCN(CCC)c1c([N+](=O)[O-])cc(C(C)C)cc1[N+](=O)[O-],,50 µM (active)
ClC(Cl)(Cl)c1ccccc1,inactive,
c1ccc(OP(Oc2ccccc2)Oc2ccccc2)cc1,inactive,
ClC(Cl)c1ccccc1,inactive,
O=P(Oc1ccccc1)(Oc1ccccc1)Oc1ccccc1,,50 µM (active)
O=[N+]([O-])c1ccc(Cl)c(Cl)c1,inactive,
CCCCc1ccccc1,inactive,
COCCOCCO,inactive,
CCC(C)(C)c1ccc(O)cc1,inactive,
CCCCN(CCCC)N=O,inactive,
CC(C)(C)OOC(C)(C)C,inactive,
Nc1cc2c3c(c1)C(c1ccccc1)=N[C@@H](NC(=O)c1cccnc1)C(=O)N3CC2,inactive,
CCOc1ccc(C(C)(C)COCc2cccc(Oc3ccccc3)c2)cc1,inactive,
CCN(CC)c1ccccc1,inactive,
